Test results: PubChem BioAssay AID1159580 (chemical genetic matrix, 2015)
In all, about 5,500 compounds went through this assay and about 2,000 (36%) were called active. Another 18% or so got no clear call; they are omitted. Rule as the data show it: active = normalized growth mostly below about 0.91 (no sharp cut-off); inconclusive = no clear call, values can overlap the other calls; inactive = mostly above about 0.92. The list shows a part of the results.

Test: chemical genetic growth profiling, strain panel (AID 1159580);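 also: tested at 20 µM; growth read once vehicle control cultures reached saturation at 30 °C; 1 = growth at the plate median or of vehicle wells; lower values mean less growth of the strain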
Conditions: growth OD

Measured: normalized growth

CCCCN(CCCC)CCCOC(=O)c1ccc(N)cc1
inactive: S. cerevisiae deletion strains, locus YJR075W, strain HOC1, hits give low values 0.981 | S. cerevisiae deletion strains, locus YKL009W, strain mrt4, hits give low values 0.989 | S. cerevisiae deletion strains, locus YKL068W, hits give low values 0.969 | S. cerevisiae deletion strains, locus YKL085W, strain MDH1 (second series), hits give low values 0.987 | S. cerevisiae deletion strains, locus YKL085W, strain MDH1, hits give low values 0.987 | S. cerevisiae deletion strains, locus YKL160W, strain elf1, hits give low values 0.995 | S. cerevisiae deletion strains, locus YKL190W, strain CNB1, hits give low values 0.988 | S. cerevisiae deletion strains, locus YKR001C, strain vps1, hits give low values 0.98 | S. cerevisiae deletion strains, locus YKR026C, strain gcn3, hits give low values 0.993 | S. cerevisiae deletion strains, locus YKR091W, strain srl3, hits give low values 0.992 | S. cerevisiae deletion strains, locus YLL001W, strain dnm1, hits give low values 0.996 | S. cerevisiae deletion strains, locus YLL026W, hits give low values 0.995 | S. cerevisiae deletion strains, locus YLL041C, strain sdh2, hits give low values 0.995 | S. cerevisiae deletion strains, locus YLR027C, strain aat2, hits give low values 0.996 | S. cerevisiae deletion strains, locus YLR039C, strain RIC1, hits give low values 0.863 | S. cerevisiae deletion strains, locus YLR058C, strain SHM2, hits give low values 0.99 | S. cerevisiae deletion strains, locus YLR102C, strain apc9, hits give low values 1.01 | S. cerevisiae deletion strains, locus YLR113W, strain HOG1, hits give low values 0.986 | S. cerevisiae deletion strains, locus YLR221C, strain rsa3, hits give low values 0.98 | S. cerevisiae deletion strains, locus YLR258W, strain gsy2, hits give low values 0.985 | S. cerevisiae deletion strains, locus YLR262C, strain YPT6 (second series), hits give low values 0.935 | S. cerevisiae deletion strains, locus YLR262C, strain YPT6, hits give low values 0.876 | S. cerevisiae deletion strains, locus YLR268W, strain sec22, hits give low values 0.92 | S. cerevisiae deletion strains, locus YLR320W, strain mms22, hits give low values 0.993 | S. cerevisiae deletion strains, locus YLR330W, strain CHS5, hits give low values 0.988 | S. cerevisiae deletion strains, locus YLR342W, strain FKS1 (second series), hits give low values 1.06 | S. cerevisiae deletion strains, locus YLR342W, strain FKS1, hits give low values 0.996 | S. cerevisiae deletion strains, locus YLR357W, strain rsc2, hits give low values 0.99 | S. cerevisiae deletion strains, locus YLR370C, strain arc18, hits give low values 0.995 | S. cerevisiae deletion strains, locus YLR371W, strain rom2, hits give low values 0.992 | S. cerevisiae deletion strains, locus YLR384C, strain iki3, hits give low values 0.995 | S. cerevisiae deletion strains, locus YLR418C, strain cdc73, hits give low values 1.02 | S. cerevisiae deletion strains, locus YML016C, strain PPZ1, hits give low values 0.993 | S. cerevisiae deletion strains, locus YML032C, strain rad52, hits give low values 0.965 | S. cerevisiae deletion strains, locus YML120C, strain ndi1, hits give low values 0.988 | S. cerevisiae deletion strains, locus YML124C, strain tub3, hits give low values 0.997 | S. cerevisiae deletion strains, locus YMR058W, strain fet3, hits give low values 0.999 | S. cerevisiae deletion strains, locus YMR078C, strain ctf18, hits give low values 0.993 | S. cerevisiae deletion strains, locus YMR125W, strain sto1, hits give low values 0.992 | S. cerevisiae deletion strains, locus YMR129W, hits give low values 0.988 | S. cerevisiae deletion strains, locus YMR205C, strain PFK2, hits give low values 0.991 | S. cerevisiae deletion strains, locus YMR223W, strain ubp8, hits give low values 1.01 | S. cerevisiae deletion strains, locus YMR231W, strain pep5, hits give low values 0.997 | S. cerevisiae deletion strains, locus YMR263W, strain SAP30, hits give low values 0.982 | S. cerevisiae deletion strains, locus YMR307W, strain GAS1, hits give low values 1.06 | S. cerevisiae deletion strains, locus YNL067W, strain RPL9B, hits give low values 0.963 | S. cerevisiae deletion strains, locus YNL071W, strain lat1, hits give low values 0.994 | S. cerevisiae deletion strains, locus YNL128W, strain TEP1, hits give low values 0.994 | S. cerevisiae deletion strains, locus YNL153C, strain GIM3, hits give low values 0.976 | S. cerevisiae deletion strains, locus YNL183C, strain NPR1, hits give low values 0.921 | S. cerevisiae deletion strains, locus YNL209W, strain ssb2, hits give low values 0.985 | S. cerevisiae deletion strains, locus YNL233W, strain BNI4, hits give low values 0.985 | S. cerevisiae deletion strains, locus YNL248C, strain rpa49, hits give low values 0.976 | S. cerevisiae deletion strains, locus YNL250W, strain rad50, hits give low values 0.983 | S. cerevisiae deletion strains, locus YNL271C, strain bni1, hits give low values 0.984 | S. cerevisiae deletion strains, locus YNL298W, strain CLA4, hits give low values 0.978 | S. cerevisiae deletion strains, locus YNL307C, strain MCK1, hits give low values 0.982 | S. cerevisiae deletion strains, locus YNL322C, strain KRE1 (second series), hits give low values 0.991 | S. cerevisiae deletion strains, locus YNL322C, strain KRE1, hits give low values 0.994 | S. cerevisiae deletion strains, locus YNR049C, strain mso1, hits give low values 0.998 | S. cerevisiae deletion strains, locus YNR052C, strain pop2, hits give low values 0.992 | S. cerevisiae deletion strains, locus YOL006C, strain TOP1, hits give low values 0.938 | S. cerevisiae deletion strains, locus YOL012C, strain htz1 0.971 | S. cerevisiae deletion strains, locus YOL147C, strain pex11, hits give low values 0.989 | S. cerevisiae deletion strains, locus YOR001W, strain rrp6, hits give low values 0.995 | S. cerevisiae deletion strains, locus YOR061W, strain CKA2, hits give low values 0.992 | S. cerevisiae deletion strains, locus YOR069W, strain VPS5, hits give low values 0.995 | S. cerevisiae deletion strains, locus YOR070C, strain gyp1, hits give low values 0.993 | S. cerevisiae deletion strains, locus YOR080W, strain dia2, hits give low values 0.996 | S. cerevisiae deletion strains, locus YOR083W, strain WHI5, hits give low values 0.984 | S. cerevisiae deletion strains, locus YOR106W, strain vam3, hits give low values 0.995 | S. cerevisiae deletion strains, locus YOR136W, strain idh2, hits give low values 0.994 | S. cerevisiae deletion strains, locus YOR144C, strain elg1, hits give low values 0.986 | S. cerevisiae deletion strains, locus YOR184W, strain ser1, hits give low values 0.979 | S. cerevisiae deletion strains, locus YOR231W, strain MKK1, hits give low values 0.961 | S. cerevisiae deletion strains, locus YOR265W, strain rbl2, hits give low values 0.998 | S. cerevisiae deletion strains, locus YOR270C, strain vph1, hits give low values 1.01 | S. cerevisiae deletion strains, locus YOR290C, strain snf2, hits give low values 0.986 | S. cerevisiae deletion strains, locus YOR316C, strain cot1, hits give low values 0.978 | S. cerevisiae deletion strains, locus YPL051W, strain arl3, hits give low values 0.995 | S. cerevisiae deletion strains, locus YPL055C, strain LGE1, hits give low values 0.986 | S. cerevisiae deletion strains, locus YPL078C, strain atp4, hits give low values 0.988 | S. cerevisiae deletion strains, locus YPL106C, strain sse1, hits give low values 0.977 | S. cerevisiae deletion strains, locus YPL240C, strain hsp82, hits give low values 0.997 | S. cerevisiae deletion strains, locus YPL241C, strain CIN2, hits give low values 1 | S. cerevisiae deletion strains, locus YPL256C, strain CLN2, hits give low values 0.937 | S. cerevisiae deletion strains, locus YPR119W, strain clb2, hits give low values 0.969 | S. cerevisiae deletion strains, locus YPR141C, strain kar3, hits give low values 0.987 | S. cerevisiae deletion strains, locus YPR163C, strain tif3, hits give low values 0.973 | S. cerevisiae deletion strains, locus YPR167C, strain met16, hits give low values 0.978 | S. cerevisiae deletion strains, strain wtn01, hits give low values 0.97 | S. cerevisiae strains, strain wild type, hits give low values 1
